Sampled rows, rich in hits. Any-hit rate of the full collection: about 2.3%.
SIRT5 block: inhibitors of human sirtuin-5 desuccinylase; Q9NXA8; Purified SirT5, succinyl-peptide AMC, trypsin-coupled fluorescence; inhibition, % at 15 µM; hit rate 1.1% among 330,000; AID 652115; in the data active means inhibition above about 15%; inconclusive means no clear call, values can overlap the other calls
DENV2 CPE rescue: DENV2-induced cell death inhibition; CPE inhibition, % at 9.99 µM; hit rate 1.7% among 350,000; AID 651640; DENV2-infected cells, cytopathic effect rescue, plate reader; in the data active means CPE inhibition above about 20%, passing the limit was not always enough; inconclusive means no clear call, values can overlap the other calls; tested in BHK-21 cells;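 further: 0% = median of neutral control wells and 100% = median of positive control wells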
ERp5 inh: blocks human ERp5 reductase activity on insulin | ERp5 insulin aggregation, absorbance 650 nm, 90 min | hit rate 0.05% among 350,000 | inhibition, % at 9.99 µM | Q15084;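 active means mean replicate inhibition above about 25%, with every replicate also reaching it, limit read from the data, passing the limit was not always enough; inconclusive means only one of those two criteria met; inactive means neither criterion met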
Rtt109 Vps75: C. albicans Rtt109 histone acetyltransferase inhibition; purified Rtt109/Vps75, ThioGlo CoA-SH fluorescence, 4 h; hit rate 0.16% among 330,000; AID 540336; inhibition, % at 34.9 µM; Q5AAJ8;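 active means inhibition of at least 50% in every replicate; inconclusive means best replicate reaches 50% inhibition but some replicates fall short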
Target sequence (Q5AAJ8 whole entry, looked up): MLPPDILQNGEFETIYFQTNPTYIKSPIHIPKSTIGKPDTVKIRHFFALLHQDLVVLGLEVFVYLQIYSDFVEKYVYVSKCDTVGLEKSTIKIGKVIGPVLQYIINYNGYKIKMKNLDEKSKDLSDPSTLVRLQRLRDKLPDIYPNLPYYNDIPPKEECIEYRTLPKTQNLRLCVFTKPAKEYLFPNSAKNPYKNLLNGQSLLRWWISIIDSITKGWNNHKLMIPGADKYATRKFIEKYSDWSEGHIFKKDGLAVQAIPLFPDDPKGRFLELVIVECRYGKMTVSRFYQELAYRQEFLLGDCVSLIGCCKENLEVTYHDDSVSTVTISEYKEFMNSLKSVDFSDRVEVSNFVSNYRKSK
PDI inh: inhibitors of human protein disulfide isomerase | P07237 | PDI insulin aggregation turbidity, A650, 90 min | inhibition, % at 10 µM | hit rate 0.052% among 350,000 | AID 588391;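 active means mean inhibition across replicates of 30% or more, whatever share of single replicates reach that level; inconclusive means mean inhibition below 30% while every single replicate reaches 30%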
Active calls of the source: *; u = inconclusive; x = not tested or not shown.

SMILES	SIRT5 block	DENV2 CPE rescue	ERp5 inh	Rtt109 Vps75	PDI inh
CC=Cc1ccc2n(c1=O)C[C@@H]1[C@@H](CO)[C@H](C(=O)NCCc3cn(C)cn3)N(C(=O)C3CC3)[C@H]21 (mixture of isomers)	6	6	-1	x	x
COC(=O)[C@@]12CCCCN1[C@H](c1ccc(-c3ccc(F)cc3)cc1)[C@H]1C(=O)N(C)C(=O)[C@H]12	x	39*	-3	0	-5
CCOc1ccc(C(C)C)cc1S(=O)(=O)n1ccnc1C	17*	4	1	1	-4
CCCN(C)C[C@@H]1OCCCC[C@H](C)Oc2ccc(NC(=O)CCC(F)(F)F)cc2C(=O)N([C@@H](C)CO)C[C@@H]1C	1	-4	-2	x	x
COc1ccc(S(=O)(=O)Nc2ccc3c(c2)CC(=O)N([C@@H](C)CO)C[C@@H](C)[C@H](CN(C)S(=O)(=O)c2ccc(C)cc2)O3)cc1	19*	1	-13	x	x
COc1ccc(CC(=O)Nc2cccc(C(C)=O)c2)cc1S(=O)(=O)N1CCOCC1	-1	u	-19	-1	0
O=C(C[C@H]1C[C@@H]2c3cc(NC(=O)Nc4ccccc4F)ccc3O[C@@H]2[C@@H](CO)O1)NCc1ccc(Oc2ccccc2)cc1	18*	-8	1	x	x
Cc1cccc(C)c1NC(=O)COC(=O)c1cc(=O)[nH]c2ccccc12	17*	u	0	-5	-4
CNC(=S)N/N=C(\C)c1ccc(-n2ccnc2)cc1	x	x	x	x	12
NCC[C@@H]1CC[C@@H](NC(=O)c2ccccc2F)[C@H](CO)O1	5	-2	-5	x	x
C[C@H]1CN([C@@H](C)CO)S(=O)(=O)c2ccc(C#Cc3ccccc3)cc2O[C@H]1CN(C)C(=O)CN(C)C	-17	-2	3	x	x
Cn1c(SCc2ccc(C#N)cc2)nnc1-c1ccccc1	21*	x	-2	0	2
CO[C@@H]1CN(C)C(=O)c2ccc(NC(=O)NC(C)C)cc2OC[C@@H](C)N(Cc2ccccc2)C[C@H]1C	0	-16	x	x	x
Cc1ccc2c(c1)c1c(n2CC(O)CNC2CCCC2)CCCC1 (configuration not stated)	-4	27*	-5	9	19
O=C(NCc1ccccn1)C(=O)NCC(c1ccco1)N1CCN(c2ccc(F)cc2)CC1 (configuration not stated)	-3	-2	-5	-4	2
C[C@@H]1CCCCO[C@H](CN(C)S(=O)(=O)c2ccccc2)[C@H](C)CN([C@H](C)CO)C(=O)c2cc(NC(=O)Nc3ccccc3)ccc2O1	-1	-5	1	x	x
COC(=O)C[C@@H]1C[C@H]2c3cc(NC(=O)Cc4ccncc4)ccc3O[C@H]2[C@@H](CO)O1	2	11	0	x	x
OCCN1CCN(c2ncnc3c2ncn3[C@H]2CN(Cc3ccc(Cl)cc3)C[C@@H](CO)O2)CC1	-1	-7	0	x	-4
COc1ccccc1C=NNC(=O)c1ccccc1OCCOc1ccccc1	-3	75*	-1	5	-8
COc1c2c(cc3oc(CO[C@@H]4O[C@H](CO)[C@@H](O)[C@H](O)[C@H]4O)cc(=O)c13)O[C@H](C(C)(C)O)C2	-3	24*	2	7	19
C[C@H](CO)N1C[C@H](C)[C@H](CN(C)C(=O)Nc2ccc(C(F)(F)F)cc2)OCCCC[C@H](C)Oc2ccc(NS(=O)(=O)c3ccc(Cl)cc3)cc2C1=O	40*	-1	-6	x	x
CO[C@@H]1CN(C)C(=O)c2cc(NC(=O)C3CC3)ccc2OC[C@H](C)N(C(C)=O)C[C@@H]1C	2	2	-5	x	x
C[C@H]1CN([C@@H](C)CO)C(=O)c2cccc(NC(=O)CCCCCC(=O)Nc3ccccc3N)c2O[C@H]1CN(C)CC1CCCCC1	-2	-3	4	x	x
CCCCC[C@@H](C)N1C[C@H](COCc2ccccc2)Oc2cc(N3CCC[C@@H]3CO)ccc2S1(=O)=O	27*	-10	0	x	x
COC(=O)C1=C(C)N(Cc2cccc(C(F)(F)F)c2)C(=NCc2ccc(C(F)(F)F)cc2)NC1c1ccccc1C(F)(F)F (configuration not stated)	0	28*	0	x	x
SMILES	SIRT5 block	DENV2 CPE rescue	ERp5 inh	Rtt109 Vps75	PDI inh
Cc1ccc(-c2nnc(-c3cccnc3)o2)cc1	-3	-3	-1	-11	1
CCCC#Cc1ccc([C@@H]2[C@H]3CN(C(=O)Cc4cccnc4)CC(=O)N3[C@H]2CO)cc1	-6	u	1	x	x
COc1ccc(NC(=O)Nc2ccc3c(c2)C(=O)N([C@@H](C)CO)C[C@H](C)[C@@H](CN(C)C(=O)Nc2ccc(C(F)(F)F)cc2)O3)cc1	15	-3	-2	x	x
CCC(=O)N(C)C[C@@H]1Oc2cc(C#CC3CC3)ccc2S(=O)(=O)N([C@H](C)CO)C[C@H]1C	-2	0	0	x	x
COc1ccccc1S(=O)(=O)N[C@@H]1CC[C@@H](CCNC(=O)C2CCC2)O[C@H]1CO	1	-12	-13	x	x
Cc1cc(C)nc(N2CCC(C(=O)NCCc3ccc(Cl)cc3)CC2)n1	15*	0	-11	-10	3
CCCSc1nnc(NC(=O)CSc2sc3c(O)cc(=O)[nH]c3c2C#N)s1	26*	4	4	18	1
O=C(C1CCCCC1)N1C[C@H](O)[C@@H](n2cc(C3CC3)nn2)C[C@@H]1c1ccccc1	-1	86*	-2	x	-3
O=C(CN1CCOCC1)NCC[C@H]1CC[C@H](NC(=O)Nc2ccc(F)cc2)[C@H](CO)O1	4	-8	3	x	x
COCC(=O)N1CCCCN2[C@@H](CO)[C@@H](c3ccc(-c4ccc(C)cc4)cc3)[C@@H]2C1	3	66*	3	x	x
CO[C@@H]1CN(C)C(=O)c2ccc(NS(=O)(=O)CC(F)(F)F)cc2OC[C@@H](C)N(Cc2ccccn2)C[C@H]1C	5	0	-2	x	x
Cc1ccc(S(=O)(=O)Nc2ccc3c(c2)C(=O)N([C@H](C)CO)C[C@H](C)[C@@H](CN(C)S(=O)(=O)c2ccc(F)cc2)OCCCC[C@@H](C)O3)cc1	9	-1	1	x	x
COCCNC(=O)C1(C)CCN(Cc2noc(-c3c(C)noc3C)n2)C1 (configuration not stated)	x	x	x	x	2
COc1ccc(OC)c(S(=O)(=O)N/N=C(/C)c2c[nH]c3ccccc23)c1	-2	-3	4	-2	26
CN1C(=O)c2cc(NC(=O)C3CCCCC3)ccc2OC[C@H]2O[C@H](CC(=O)NCC3CCCCC3)CC[C@@H]21	-3	14	10	x	x
CC(C)c1ccc(NC(=O)C(c2ccccc2)N2CCN(C(=O)c3ccco3)CC2)cc1 (configuration not stated)	x	x	x	3	14
C[C@@H]1CN([C@H](C)CO)S(=O)(=O)c2ccc(C#Cc3cccc(F)c3)cc2O[C@@H]1CN(C)CC1CC1	15*	-3	-10	x	x
COCC#Cc1cnc2c(c1)C(=O)N([C@H](C)CO)C[C@@H](C)[C@@H](CN(C)C(=O)c1ccc3c(c1)OCO3)O2	-4	-3	-4	x	x
Cc1ccc(S(=O)(=O)N2CCOCC2)cc1NC(=O)CN(C)CC(=O)Nc1cccc(F)c1	x	83*	8	x	6
COc1ccccc1NC(=O)C(C)OC(=O)C1CC(=O)N(Cc2ccco2)C1 (configuration not stated)	x	9	-1	x	-2
CC(C)NC(=O)Nc1ccc2c(c1)CC(=O)N([C@@H](C)CO)C[C@@H](C)[C@H](CN(C)S(=O)(=O)c1ccc(F)cc1)O2	1	45*	-1	x	x
O=C(C[C@H]1CC[C@H]2[C@@H](COC[C@H](O)CN2Cc2ccc(Oc3ccccc3)cc2)O1)N1CCCCC1	2	-5	-2	x	x
